The source made the active and inactive calls. No rule for the calls is given here.
target: Estrogen receptor (Homo sapiens) (UniProt P03372); experiment: ERalpha ligand binders by competition, primary screen, cell-based, Cos7 ERalpha-GFP, flow cytometry (AID 1211); conditions: fluorescent ligand competition, at 10 µM, hits give high values;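 also: 0% = DMSO vehicle wells and 100% = no E2-Alexa633 signal left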
Sequence (P03372 whole entry, looked up): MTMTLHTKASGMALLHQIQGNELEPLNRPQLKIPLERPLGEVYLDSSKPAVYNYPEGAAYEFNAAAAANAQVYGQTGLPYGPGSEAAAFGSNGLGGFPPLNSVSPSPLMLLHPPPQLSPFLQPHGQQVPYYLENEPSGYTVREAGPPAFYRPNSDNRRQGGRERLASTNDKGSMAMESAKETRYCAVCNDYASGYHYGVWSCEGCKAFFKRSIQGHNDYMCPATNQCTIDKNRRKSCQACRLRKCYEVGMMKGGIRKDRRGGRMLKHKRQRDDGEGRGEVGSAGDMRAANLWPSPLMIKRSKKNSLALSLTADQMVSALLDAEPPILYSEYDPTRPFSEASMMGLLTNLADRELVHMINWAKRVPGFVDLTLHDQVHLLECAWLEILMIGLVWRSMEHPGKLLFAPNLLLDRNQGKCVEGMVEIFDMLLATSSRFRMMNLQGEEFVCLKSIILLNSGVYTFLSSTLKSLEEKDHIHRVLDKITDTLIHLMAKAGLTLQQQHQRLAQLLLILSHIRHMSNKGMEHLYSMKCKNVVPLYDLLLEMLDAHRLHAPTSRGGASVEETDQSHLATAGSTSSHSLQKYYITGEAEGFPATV

| Compound | inhibition of ligand binding |
| --- | --- |
| O=C(c1cccs1)N1N=C(c2ccccc2)CC1c1ccc(O)cc1 (stereo not drawn) | 21% (inactive) |
| COc1cc([N+](=O)[O-])cc2c1NC(c1ccccc1Cl)C1CC=CC21 (stereo not drawn) | 0% (inactive) |
| CC(C)C1Nc2ccc(S(N)(=O)=O)cc2C2C=CCC21 (stereo not drawn) | 70% (active) |
| c1coc(C2Nc3ccccc3C3OCCC23)c1 (stereo not drawn) | 41% (inactive) |
| CCOC(=O)COc1cc2oc(=O)c3c(c2cc1CC)CCCC3 | 0% (inactive) |
| O=c1cc(CSc2nnnn2-c2ccccc2)nc(Nc2ccc(F)cc2)[nH]1 | 26% (inactive) |
| COc1cc(C2C3C(C)N(C)C(=O)N(C)C3N(C)C(=O)N2C)ccc1O (stereo not drawn) | 0% (inactive) |
| CCOC(=O)C1=C(C)NC(=O)NC1c1ccco1 (stereo not drawn) | 56% (inactive) |
| CC(Nc1ccc(N2CCNCC2)cc1[N+](=O)[O-])C12CC3CC(CC(C3)C1)C2 (stereo not drawn) | 5% (inactive) |
| CCCOc1cc(OCCC)c2c3c(c(=O)oc2c1)CCCC3 | 3% (inactive) |
| CCc1cc2c3c(c(=O)oc2cc1OCC(=O)O)CCCC3 | 10% (inactive) |
| CC(C)CN(Cc1c(O)ccc2c3c(c(=O)oc12)CCC3)CC(C)C | 6% (inactive) |
| CCCCCCc1cc2c3c(c(=O)oc2cc1OCC(N)=O)CCC3 | 3% (inactive) |
| CC(=O)c1ccc2c(c1)C1C=CCC1C(c1ccc(S(=O)(=O)N3CCOCC3)cc1)N2 (stereo not drawn) | 0% (inactive) |
| CCCCc1cc(=O)oc2c(C)c(O)ccc12 | 0% (inactive) |
| Cn1c(SCC(=O)N2c3ccccc3CCc3ccccc32)nnc1-c1cc2ccccc2cc1O | 34% (inactive) |
| COc1cccc(C2NCCc3cc(OC)c(OC)cc32)c1 (stereo not drawn) | 10% (inactive) |
| CC(=O)Oc1ccc2c(c1)CCC1C2C(O)CC2(C)C(=O)CCC12 (stereo not drawn) | 15% (inactive) |
| N#Cc1ccc(-c2cccnc2)nc1SCC(=O)Nc1sc2c(c1C#N)CCC2 | 15% (inactive) |

| Compound | inhibition of ligand binding |
| --- | --- |
| CCc1cc2c3c(c(=O)oc2cc1OCC(=O)OC)CCCC3 | 3% (inactive) |
| Clc1ccc2c(c1)[C@H]1OCC[C@H]1[C@@H](c1ccco1)N2 | 0% (inactive) |
| CC1CCCC(C)N1Cc1c(O)ccc2c3c(c(=O)oc12)CCC3 (stereo not drawn) | 13% (inactive) |
| CSCCC(NC(=O)c1ccco1)C(=O)OCC(=O)Nc1sccc1C#N (stereo not drawn) | 4% (inactive) |
| COc1ccc(CNC(=O)COC(=O)c2cc(-c3ccco3)nc3ccccc23)cc1 | 20% (inactive) |
| O=C(Nc1cc(C(F)(F)F)ccc1N1CCOCC1)C1Cc2ccccc2CN1C(=O)c1ccco1 (stereo not drawn) | 56% (inactive) |
| CC(C)C1Nc2ccc(C(=O)O)cc2C2C=CCC21 (stereo not drawn) | 36% (inactive) |
| COc1ccc(C2CC(c3ccccc3)=NN2C(=O)CSc2nccc(=O)[nH]2)cc1 (stereo not drawn) | 20% (inactive) |
| CCCCCCc1cc2c3c(c(=O)oc2cc1OCC(=O)OC)CCC3 | 0% (inactive) |
| CC(=O)OC1CC2(C)C(=O)CCC2C2CCc3cc(O)ccc3C12 (stereo not drawn) | 23% (inactive) |
| COc1ccc(NS(=O)(=O)c2ccc3c(c2)[C@H]2C=CC[C@H]2[C@@H](c2ccc(C(=O)O)cc2)N3)cc1 | 100% (active) |
| COc1ccccc1C1Nc2c(C(=O)O)cccc2C2C3CCC(C3)C12 (stereo not drawn) | 19% (inactive) |
| COc1ccc(NC2=CC(c3cccc(OC)c3)N(c3ccc(OC)cc3)C2=O)cc1 (stereo not drawn) | 48% (inactive) |
| CCOc1ccc(NS(=O)(=O)c2ccc3c(c2)[C@H]2C=CC[C@H]2[C@@H](c2ccc(C(=O)O)cc2)N3)cc1 | 66% (active) |
| Cc1noc(C)c1CSCC(=O)OCC(=O)Nc1sccc1C#N | 2% (inactive) |
| C=CCn1c(COc2ccccc2F)nnc1SCC(=O)NC(=O)NCc1ccco1 | 11% (inactive) |
| Cc1oc2ccc(OCC#N)cc2c1C(=O)OC(C)C | 0% (inactive) |
| CCOc1ccc(NS(=O)(=O)c2ccc3c(c2)[C@H]2C=CC[C@H]2[C@@H](c2ccc([N+](=O)[O-])cc2)N3)cc1 | 9% (inactive) |
| COCCCn1c(Cc2csc(Nc3cccc(Cl)c3)n2)nnc1SCC(=O)OC1CCCCC1 | 37% (inactive) |

From PubChem BioAssay AID1211 (NMMLSC, 2008)
